PolyA inh = blocks polyadenylation in yeast reporter cells; S. cerevisiae SKY197-pL101 polyadenylation reporter, beta-gal luminescence; efflux-impaired pdr1/pdr3 knockout yeast; score 100 = 6 SD above DMSO; activity score, % at 12 µM; 0.02% of 300,000 active; AID 1875;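 active means lowest replicate activity score at least 50, where 100 means six control SD above control mean; inconclusive means lowest score under 50 but half or more replicates reach 50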;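 further: yeast exposed to compound for 9 h at 30 °C; higher score means more reporter readthrough which indicates perturbed polyadenylation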
A3G deaminase = APOBEC3G (human) deaminase inhibition; Q9HC16; recombinant A3G, ssDNA deamination FAM/TAMRA fluorescence; inhibition, % at 20 µM; 0.28% of 330,000 active;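 active means inhibition of at least 40% at 20 µM, with no more than 30% in the related APOBEC3A deaminase screen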;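 further: plate controls were DMSO wells with A3G for no effect and wells lacking A3G enzyme for full effect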
Target sequence (Q9HC16 whole entry, looked up): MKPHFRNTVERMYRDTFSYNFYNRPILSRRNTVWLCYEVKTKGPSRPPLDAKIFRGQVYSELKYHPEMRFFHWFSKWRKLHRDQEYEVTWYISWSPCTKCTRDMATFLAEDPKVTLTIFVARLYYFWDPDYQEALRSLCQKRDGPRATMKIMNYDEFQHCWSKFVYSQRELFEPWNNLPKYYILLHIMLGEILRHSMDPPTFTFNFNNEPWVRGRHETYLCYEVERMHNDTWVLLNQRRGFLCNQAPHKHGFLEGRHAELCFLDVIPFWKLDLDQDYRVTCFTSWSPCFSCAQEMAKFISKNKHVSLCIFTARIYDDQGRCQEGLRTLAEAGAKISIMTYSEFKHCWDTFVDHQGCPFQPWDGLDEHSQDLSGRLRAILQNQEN
NALP1 inh = inhibitors of NALP1 inflammasome in yeast. S. cerevisiae NALP1/ASC/caspase-1 growth, X-gal OD620, 72 h. inhibition, % at 10 µM. 0.61% of 280,000 active. AID 2071; in the data active means inhibition mostly above about 24%, no sharp cut-off; inactive means mostly below about 32%
APOBEC3A inh = inhibitors of human APOBEC3A DNA deaminase. AID 493011. inhibition, % at 20 µM. recombinant A3A, FAM/TAMRA ssDNA deamination fluorescence. 0.41% of 330,000 active. P31941;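 active means at least 40% inhibition at 20 µM here, with at most 30% in a related deaminase screen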;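 further: plate controls were A3A with DMSO for no effect and wells lacking A3A enzyme for full effect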
Target sequence (P31941 whole entry, looked up): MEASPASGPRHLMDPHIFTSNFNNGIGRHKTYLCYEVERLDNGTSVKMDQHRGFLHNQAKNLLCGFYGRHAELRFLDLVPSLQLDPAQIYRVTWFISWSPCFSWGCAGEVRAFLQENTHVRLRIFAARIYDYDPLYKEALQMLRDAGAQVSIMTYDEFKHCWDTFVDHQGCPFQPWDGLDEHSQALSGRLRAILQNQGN
* marks the source's active call; other numbers are inactive results; ? = inconclusive; · = no result shown. The list is not random: actives were taken first. Their share in the collection is about 1.2%.

SMILES | PolyA inh | A3G deaminase | NALP1 inh | APOBEC3A inh
CNC(=O)CN1C(=O)CSc2ncccc21 | -4 | 1 | 41* | 3
O=C(CSc1nc2ccccc2s1)Nn1cnnc1 | -1 | -4 | 24* | -1
O=C(Cn1ccc([N+](=O)[O-])n1)N1CCc2ccccc21 | -21 | 1 | 18 | 5
COCCN=C1Sc2nc3ccc(C)cc3cc2CN1Cc1ccco1 | 0 | -4 | 48* | -2
CC(C)CN(C(=O)CSc1nncs1)c1c(N)n(CC(C)C)c(=O)[nH]c1=O | 0 | -12 | 45* | 6
CC(C)(O)CC[C@@H](O)[C@](C)(O)[C@H]1CC[C@@]2(O)C3=CC(=O)[C@@H]4C[C@@H](O)[C@@H](O)C[C@]4(C)[C@H]3CC[C@]12C | -15 | 3 | -14 | 2
Cc1csc(=O)n1CCC(=O)OCC(=O)Nc1ccc(Cl)cn1 | -5 | -8 | · | 3
COc1cc2c(cc1OC)-c1nnnn1C(C)(C)C2 | 10 | 5 | 8 | 5
CCSCc1nnc(SCC(=O)Nc2nc(C)cs2)n1C | 20 | 9 | 41* | 4
CSc1nc(C(C)C)ccc1CNC(=O)CC(C)c1ccccc1 (stereo not given) | 6 | -2 | 22 | 1
CCC(C)(C)NC(=O)Cc1ccccc1OC | 1 | -8 | 41* | -3
O=S(=O)(c1ccc(Cl)cc1)n1ccc(-c2cccc(OCc3c(F)cccc3Cl)c2)n1 | -4 | -3 | -6 | -3
CCC(=O)Nc1ccc(N2CCCCC2)cc1 | 6 | -5 | 40* | -3
CC(C)c1ccc(N2C(=O)CC(Sc3nc4ccccc4o3)C2=O)cc1 (stereo not given) | 16 | -3 | 8 | -1
Cc1cccc(C(=O)N2CCN(Cc3nc4sc5c(c4c(=O)[nH]3)CCCC5)CC2)c1 | -15 | -12 | 4 | -6
O=C(CCc1ccccc1)NCC(c1ccco1)N1CCc2ccccc21 (stereo not given) | 17 | -6 | · | 0
COc1ccc2cc(CCNC(=O)c3ccc(S(=O)(=O)N4CCOCC4)cc3)c(=O)[nH]c2c1 | -11 | -7 | 16 | 5
O=C(CNC(=O)c1ccc(Br)o1)Nc1ncccc1O | -15 | -6 | · | 0
O=S(=O)(c1ccc(F)cc1)n1ccc(-c2cccc(OCc3c(F)cccc3Cl)c2)n1 | 2 | · | 28* | ·
O=C(CCNS(=O)(=O)c1ccccc1)OCC(=O)c1ccc[nH]1 | ? | -3 | · | 5
Cc1cc(Cl)ccc1C(=O)C1CCCN(C(=O)c2snnc2C)C1 (stereo not given) | 55* | -2 | -11 | 2
COc1ccc(Nc2nc(-c3cccs3)nc3ccccc23)c(OC)c1 | -16 | -5 | 23 | -6
CCCCN(C)CCCNC(=O)C1(O)c2ccccc2NC(=O)N1c1ccc(Cl)cc1 (stereo not given) | 8 | -6 | 14 | -3
COc1ccc(-c2cc(C(=O)N/N=C/c3ccc4c(c3)OCO4)c3ccccc3n2)c(OC)c1 | -4 | -5 | -2 | -2
O=C(Nc1cccc(F)c1)N1CC=C(c2ccc(Cl)cc2)CC1 | -23 | 2 | 39* | 5
SMILES | PolyA inh | A3G deaminase | NALP1 inh | APOBEC3A inh
C/C(=C\C=C(C#N)C#N)c1cc(C#N)c(N)o1 | 59* | -8 | 21 | -1
CCN(CC(=O)NCc1ccc(Cl)cc1)C(=O)COc1ccc(C)cc1C | -7 | 22 | 26 | 6
CCOC(=O)C1=C(C)NC(C)=C(C(=O)OCC)C1C(=O)OCC(=O)NCc1ccco1 | · | -1 | · | -2
O=C(Nc1ccc(Br)c(Cl)c1)C1CC1 | -7 | -3 | 45* | -4
CCN(CCNC(=O)C1CCN(S(=O)(=O)c2c(C)noc2C)CC1)c1ccccc1 | 3 | 3 | -2 | 0
Cc1ccc2cc(CN(CC(C)C)S(=O)(=O)c3cccc4nonc34)c(=O)[nH]c2c1 | 6 | -5 | 1 | -2
O=C(CNC(=O)c1cccs1)N/N=C/c1ccco1 | 22 | -10 | 29* | 0
CC(=O)COc1coc(CN2CCN(c3ccc(F)cc3)CC2)cc1=O | 4 | 1 | -1 | -4
c1ccc2c(Nc3ccc4c(c3)OCCO4)c3c(nc2c1)CCCC3 | -9 | -7 | 29* | -4
C=C(C)C(=O)NNc1ccccc1 | ? | -3 | 27* | -2
CNC(=O)c1nnsc1S(=O)c1ccc(Cl)cc1 (stereo not given) | -36 | -1 | 93* | 2
CC(C)NCC(O)Cn1c2c(c3ccccc31)CCc1c-2cnn1-c1ccccc1 (stereo not given) | 14 | 6 | 22* | -4
COc1ccc(CCNC(=O)c2ccc(NC(=O)CC3SC(N4CCCC4)=NC3=O)cc2)cc1 (stereo not given) | -12 | 1 | · | 1
CCSc1nnc(-c2ccncc2)o1 | 7 | -4 | 10 | -1
O=C(Nc1ccc(Cl)cn1)Nc1ccc(Cl)cn1 | -6 | 7 | 30* | -1
COc1ccc(-c2cc(C(=O)N/N=C/c3sccc3C)c3ccccc3n2)c(OC)c1 | -3 | -2 | 41* | 0
N#C/C(=C\c1ccc(F)cc1)c1nc(-c2ccco2)cs1 | -19 | -2 | 40 | 2
O=c1[nH][nH]c(-c2ccccc2O)c1C(C[N+](=O)[O-])c1ccc(Cl)cc1Cl (stereo not given) | -5 | -8 | 70* | -4
CCOC(=O)c1c(C)n(C)c2ccc(OC)c([N+](=O)[O-])c12 | -9 | -5 | 22* | 0
CCCNC(=O)c1nnsc1S(=O)c1ccc(Cl)cc1 (stereo not given) | 2 | -1 | 103* | 3
COc1ccc(NC(=O)CN2CCN(S(=O)(=O)c3cccs3)CC2)cc1Cl | · | -9 | · | -2
NS(=O)(=O)c1ccc(CNC(=O)C(Cc2ccccc2)NS(=O)(=O)c2ccccc2F)cc1 (stereo not given) | -20 | -5 | 17 | -3
O=c1[nH][nH]c(-c2ccccc2O)c1C(C[N+](=O)[O-])c1cccc(Cl)c1 (stereo not given) | -7 | -3 | 101* | 3
Cn1nc(-c2ccc(Cl)cc2)nc2c(=O)n(C)c(=O)nc1-2 | -69 | -1 | 48* | -3
CCOC(=O)c1ccc(N2C(=O)CC(N3CCOCC3)C2=O)cc1 (stereo not given) | 3 | -1 | 30* | 1
O=C(O)c1ccc(S(=O)(=O)N2CCN(c3ccccn3)CC2)cc1 | ? | -2 | -6 | -4
CN(C)C(=O)CSc1cnc2ccccc2n1 | -1 | -5 | 28* | 0
O=C1/C(=C/c2ccco2)Oc2c1ccc(O)c2CN1CCCCC1 | 0 | 72 | 30 | 86
CCOCc1c(C(=O)Nc2cc(OCC)c(N3CCOCC3)cc2OCC)oc2ccccc12 | 5 | -4 | 36* | -4

High-throughput results from PubChem BioAssay.
